High-throughput results from PubChem BioAssay.
gsp antagonist = qHTS for Antagonists of gsp, the Etiologic Mutation Responsible for Fibrous Dysplasia/McCune-Albright Syndrome: qHTS. gsp-mutant cells, cAMP HTRF, 30 min. Potency, µM (top dose mostly 76.9 µM), hits mostly inhibitors. 340,000 compounds, 0.4% hits; calls by dose curve; cell line not stated here;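 note: intracellular cAMP measured with PDE inhibitor Ro 20-1724 present during compound exposure; nearly all actives have a fitted effect of over 65% in size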
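HTRF cAMP read-out (cAMP-d2 plus anti-cAMP antibody-K in lysis buffer, 30 min RT). Before lysis, cells are exposed to compounds with […] for 30 min at 37C in DPBS containing Ca/Mg, BSA and Tween 20.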
hERG WT inh = qHTS for Inhibitors of KCHN2 3.1: Wildtype qHTS. U2OS, BacMam KCNH2, thallium flux FluxOr; hits give low values. activity change, % at 1.84 µM. 340,000 compounds, 0.37% hits. AID 720551, 2013;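 active = maximum activity change below -70%; inconclusive = maximum activity change between -70% and -50%; inactive = maximum activity change above -50%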
Target sequence (Q12809 whole entry, looked up): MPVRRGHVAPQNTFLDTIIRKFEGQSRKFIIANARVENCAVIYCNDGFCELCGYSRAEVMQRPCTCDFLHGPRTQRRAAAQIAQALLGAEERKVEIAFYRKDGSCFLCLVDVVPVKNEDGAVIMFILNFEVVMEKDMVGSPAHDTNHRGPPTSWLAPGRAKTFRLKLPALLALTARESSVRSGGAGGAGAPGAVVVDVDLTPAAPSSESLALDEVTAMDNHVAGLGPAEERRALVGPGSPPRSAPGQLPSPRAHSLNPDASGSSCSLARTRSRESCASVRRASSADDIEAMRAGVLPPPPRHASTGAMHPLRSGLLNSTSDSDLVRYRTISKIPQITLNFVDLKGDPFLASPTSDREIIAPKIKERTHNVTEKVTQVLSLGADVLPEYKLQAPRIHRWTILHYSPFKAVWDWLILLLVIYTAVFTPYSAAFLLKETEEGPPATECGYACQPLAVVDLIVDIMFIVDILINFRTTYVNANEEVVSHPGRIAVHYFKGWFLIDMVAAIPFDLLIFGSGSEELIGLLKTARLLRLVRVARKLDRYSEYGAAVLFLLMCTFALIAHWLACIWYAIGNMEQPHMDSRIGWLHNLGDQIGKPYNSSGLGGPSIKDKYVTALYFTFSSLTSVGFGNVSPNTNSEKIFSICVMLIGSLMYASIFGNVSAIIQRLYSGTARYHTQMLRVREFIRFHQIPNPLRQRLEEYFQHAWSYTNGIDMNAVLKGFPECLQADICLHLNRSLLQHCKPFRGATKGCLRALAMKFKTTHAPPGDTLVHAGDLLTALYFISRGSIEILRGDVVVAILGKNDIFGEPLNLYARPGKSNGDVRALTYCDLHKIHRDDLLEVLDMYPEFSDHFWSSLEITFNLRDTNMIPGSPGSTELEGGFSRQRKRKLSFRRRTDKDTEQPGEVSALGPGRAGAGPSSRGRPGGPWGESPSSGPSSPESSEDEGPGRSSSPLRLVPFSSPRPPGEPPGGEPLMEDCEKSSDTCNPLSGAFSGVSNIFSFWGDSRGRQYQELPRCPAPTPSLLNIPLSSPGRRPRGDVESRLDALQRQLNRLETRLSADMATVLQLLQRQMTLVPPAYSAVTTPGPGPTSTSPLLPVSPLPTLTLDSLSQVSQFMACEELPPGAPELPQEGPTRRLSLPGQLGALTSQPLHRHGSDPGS
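U2OS cells were transduced with wild-type KCNH2 virus (2.03 x 10^8 / mL) for 4 h at room temperature, then cultured overnight at 37 C. Thallium flux was read with FluxOr dye. Rate constants were normalized to DMSO controls.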
GRP78 ERSR act = qHTS for Inducers of the Endoplasmic Reticulum Stress Response (ERSR) in Human Glioma: qHTS; 420,000 compounds, 0.02% hits; U87-MG GRP78 promoter luciferase reporter, 16 h; Potency, µM, usual class: activators; active = well fitted activation curve with a large enough effect; inconclusive = small, poorly fitted or top-dose-only effect; inactive = no such curve, though single readings can be large or run the other way; note: series mostly up to about 76 µM; nearly all actives have a fitted effect of over 35% in size
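ERSR induction read as luciferase luminescence (Bright-Glo, 10 min at room temperature) in stably transfected human U87-MG glioma cells exposed to compounds for 16 h, using GRP78 as sensor.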
Akt phos inh = HTS Assay for Inhibitors of Akt Phophorylation: Primary Screen; Neuro2A IGF-stimulated pAkt S473 HTRF, 20 min; hits give low values; activity change, % for hits at 50 µM; 360,000 compounds, 0.32% hits; AID 651550, 2012; in the data active = activity change below about -80%; inconclusive = mostly about -51% to -80%
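Neuro2A cells (4,500/well, DMEM with 0.5% FBS) were treated with compound at a single 50 µM final concentration, stimulated with 6 nM IGF for 20 min at 37 °C, and lysed. Phospho-Akt Ser473 was read by HTRF as 665/615 ratio ×10^4.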
gsp agonist = qHTS for Agonist of gsp, the Etiologic Mutation Responsible for Fibrous Dysplasia/McCune-Albright Syndrome: qHTS; 340,000 compounds, 0.13% hits; AID 624287, 2012; gsp mutant cells, cAMP HTRF, 30 min; Potency, µM (top dose mostly 76.9 µM), usual class: activators; active = well fitted activation curve with a large enough effect; inconclusive = small, poorly fitted or top-dose-only effect, or another doubt; inactive = no such curve, though single readings can be large or run the other way; cell line not stated here;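 note: phosphodiesterase inhibitor Ro 20-1724 added with compounds to block cAMP breakdown; nearly all actives have a fitted effect of over 60% in size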
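Cells stably selected in G418 were plated at 2000/well, grown 16-24 hr, then given compounds in DMSO with the PDE inhibitor […] (300 uM solution added) for 30 min at 37C; cAMP was read by HTRF.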
KCNH2 3.1 block = qHTS for Inhibitors of KCHN2 3.1: Mutant qHTS. U2OS KCNH2 3.1, thallium flux FluxOr; hits give low values. activity change, % (tested at about 1.8 µM). 340,000 compounds, 0.95% hits. AID 720553, 2013;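 active = maximum activity change below -70%; inconclusive = maximum activity change from -70% to -50%; inactive = maximum activity change above -50%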;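 note: thallium influx rate constant from kinetic fluorescence after stimulation buffer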
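FluxOr-based Tl+ influx in U2OS cells transduced with KCNH2 3.1 virus; rate constants normalized to DMSO controls.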
A number is an active result; [ ] = dose if it differs, or a comment. Compounds with a hit are over-represented: about 1.6% of the library has one in this group of screens.

Screening O=c1c2c(n3cnnc3n1-c1ccccc1)-c1ccccc1CC21CCCCC1 returned gsp antagonist inconclusive, hERG WT inh inactive, GRP78 ERSR act inactive, Akt phos inh -114%, gsp agonist inactive and KCNH2 3.1 block inactive.
For O=C(N=C1SC2CS(=O)(=O)CC2N1c1ccc(Br)cc1F)C1CC1 (stereo not given) the results were gsp antagonist inactive, hERG WT inh -156.3, GRP78 ERSR act inactive, Akt phos inh inactive, gsp agonist inactive and KCNH2 3.1 block inactive.
For O=S(=O)(Nc1nc2ccccc2nc1Cl)c1ccc(Cl)cc1 the results were gsp antagonist inactive, hERG WT inh inactive, GRP78 ERSR act inactive, Akt phos inh inactive, gsp agonist inactive[15.4 µM] and KCNH2 3.1 block inactive.
For COc1ccc2nc(SCc3nc(N)nc(Nc4ccccc4)n3)[nH]c2c1 the results were gsp antagonist inactive, hERG WT inh inactive, GRP78 ERSR act inactive, Akt phos inh -101.5%, gsp agonist inactive and KCNH2 3.1 block inactive.
CN(C)CCn1cnc2c1c(=O)[nH]c(=O)n2Cc1ccccc1 was read as gsp antagonist inactive, hERG WT inh -252, GRP78 ERSR act inactive, Akt phos inh inactive, gsp agonist inactive[15.4 µM] and KCNH2 3.1 block inactive.
Screening OCC1(Cc2ccccc2)CCCN(Cc2ccc(-c3ccco3)cc2)C1 (stereo not given) returned gsp antagonist inactive, hERG WT inh inactive, GRP78 ERSR act inactive, Akt phos inh inactive, gsp agonist inactive and KCNH2 3.1 block inactive.
Screening O=C(CSc1nc2ccccc2[nH]1)N=Nc1c(O)[nH]c2ccccc12 returned gsp antagonist inactive, hERG WT inh inactive, GRP78 ERSR act inactive, Akt phos inh inactive, gsp agonist inactive and KCNH2 3.1 block inactive.
For CO[C@H]1[C@H](NC(=O)c2ccsc2)c2ccccc2C12CCN(Cc1cccc3ncccc13)CC2 the results were GRP78 ERSR act inactive.
For CCOc1ccccc1C(=O)Nc1ccc(C(=O)c2ccccc2)cc1 the results were gsp antagonist 25.1µM, hERG WT inh inactive, GRP78 ERSR act inactive, Akt phos inh inactive, gsp agonist inactive and KCNH2 3.1 block inactive.
Screening Cc1sc2ccccc2[n+]1CCc1ccccc1 returned GRP78 ERSR act inactive.
Screening CCn1c(=O)n(CC)c2cc(S(=O)(=O)Nc3ccccc3C)c(C)cc21 returned gsp antagonist inactive, hERG WT inh inactive, GRP78 ERSR act inactive, Akt phos inh -89%, gsp agonist inactive and KCNH2 3.1 block inactive.
`Cc1ccc(C)c(-n2c3nc(=O)[nH]c(=O)c-3cc3c(C)nn(-c4ccccc4)c32)c1` gave GRP78 ERSR act inactive.
For COc1c(C)cc(S(=O)(=O)N2CCOCC2)c(C)c1C the results were gsp antagonist inactive, hERG WT inh inactive, GRP78 ERSR act inactive, Akt phos inh inactive, gsp agonist inactive[15.4 µM] and KCNH2 3.1 block -172.
For O=C(c1n[nH]c2c1CCCC2)N1CCOc2ccc(C(O)C(c3ccccc3)c3ccccc3)cc2C1 (stereo not given) the results were GRP78 ERSR act inactive.
Screening Cc1ccc(-c2nnc3ccc(SC(C)C(=O)O)nn23)cc1 (stereo not given) returned gsp antagonist inactive, hERG WT inh inactive, GRP78 ERSR act inactive, Akt phos inh inactive, gsp agonist 10µM and KCNH2 3.1 block inactive.
CCn1cc(C(=O)Nc2ccc(F)c(F)c2)cn1 was read as gsp antagonist inactive, hERG WT inh inactive, GRP78 ERSR act inactive, Akt phos inh inactive, gsp agonist inactive and KCNH2 3.1 block -88.
`CCOC(=O)c1nn(-c2ccccc2)c(=O)cc1SC(C)CC` (stereo not given) gave gsp antagonist inactive, hERG WT inh inactive, GRP78 ERSR act inactive, gsp agonist inconclusive and KCNH2 3.1 block inactive.
N=c1c2c(-c3ccccc3)c(-c3ccccc3)n(Cc3ccco3)c2ncn1Cc1ccccc1 was read as gsp antagonist inactive, hERG WT inh inactive, GRP78 ERSR act inactive, Akt phos inh inactive, gsp agonist inactive and KCNH2 3.1 block inactive.
